Hit rate of the full screen: of about 69,000 compounds, about 8,600 (12%) showed an effect of 50% or more. This is one part of a sample in which strong results are shown more often than they occur.
System: Plasmodium berghei
Test: Screen against P. berghei liver stage (PbLuc), transformed with Luciferase, at 10uM
Assay type: functional, HepG2
Details: tested at 10 uM

Structure (SMILES)	INHIBITION [%]
CC(C)Cc1nc(-c2ccnc(N3CCNCC3)n2)no1	31.2
Cc1nc(NC(=O)C2(C)CN(C)CCO2)sc1C (stereo not given)	4.3
Cc1ccc(N2Cc3cnn(C)c3C(COCC3CC3)C2)nn1 (stereo not given)	24.6
Cn1cc(-c2nnn3c2COC(CNCc2cccnc2)C3)cn1 (stereo not given)	27.4
Cn1cc(C(=O)N2CCCN(c3cccnn3)CC2)c2ccccc21	-0.532
CC(=O)Nc1ccc(S(=O)(=O)N2CCOC(Cn3ccnc3)C2)cc1 (stereo not given)	-36.4
CC1(C)CNC(=O)CN(C(=O)Cc2ccccc2)C1	-1.99
Cc1nnc(N2CCCC3(CN(c4ccccn4)CCO3)C2)o1 (stereo not given)	-34
CNc1ccc(CC2CCCN(C(=O)c3cnccn3)C2)nn1 (stereo not given)	32.3
COC(=O)CC(NC(=O)c1cccc(N2CCCC2=O)c1)c1cccs1 (stereo not given)	62.8
CC(=O)N1CCC(c2cncc(N3CCC(O)C3)n2)CC1 (stereo not given)	23.9
Cc1ccc(C#N)c(N2CCC(c3nccn3Cc3cscn3)CC2)n1	23.9
Cc1cccc(-n2cnc(Cl)c2C(=O)O)c1	8.08
CCN(CC)[C@@H]1CN(Cc2ccc(C)o2)[C@@H]2CCCO[C@H]12	63.1
CC1CN(C)CCN1Cc1cccc(C(=O)N(C)C)c1 (stereo not given)	-32
Cc1nc(C)n(CC2CCCN2CC(=O)Nc2c(C)n[nH]c2C)n1 (stereo not given)	29.305
Cc1cc(CN(C)CC2(O)CCCN(CCC3CCCCC3)C2=O)no1 (stereo not given)	32.3
CCOCCNC(=O)c1cc(COc2cncc(Cl)c2)on1	29
Cn1ncc2c1C(COCC1CC1)CN(C(=O)c1ccoc1)C2 (stereo not given)	25.6
Cc1cc2cc(CNC3CCN(S(C)(=O)=O)CC3)oc2cc1C	49.6
Cc1noc(C)c1CN1CCO[C@H]2[C@H](Oc3ncccc3F)CC[C@@H]21	34.4
Cc1ncc2c(n1)CN(C(C(N)=O)c1ccc(F)cc1)CC2 (stereo not given)	58.5
COc1ccccc1OCCCN1C(=O)CCNC1=O	-88.2
Cc1ccccc1C(NC(=O)NCC1(O)CCC1)C1CC1 (stereo not given)	-15.9

Structure (SMILES)	INHIBITION [%]
O=C1CC2(CCN(CC3CC3)C2)CN1c1cccc(F)c1 (stereo not given)	-6.02
CN(Cc1nccs1)C1CCN(c2ncccn2)CC1	21.5
Cn1ncc2c(N3CCC(CC(=O)N4CCCC4)CC3)ncnc21	11.9
Cc1ccc(S(=O)(=O)Nc2ccc(N3CCSCC3)c(C(=O)O)c2)s1	43.9
CCS(=O)(=O)N1CCC(n2nc(-c3cc(C)oc3C)ccc2=O)CC1	21.1
O=C1CC(NCc2ccccn2)CN1CCc1ccc(F)cc1 (stereo not given)	17.8
Cc1ccc(C(=O)N2CCC3(CCCN(c4ccc(C)nn4)C3)C2)cn1 (stereo not given)	18.6
CCc1csc(CNC2CCN(Cc3ccccc3)C2)n1 (stereo not given)	64
Cn1c(NCc2ccc(C(N)=O)cc2)nc2cc(Cl)ccc21	10.7
CC(C)(N)CNS(=O)(=O)Cc1cccc2cccnc12	2.66
O=C(CSC(F)(F)F)N1CCC2(CCCN(C3CCOCC3)C2=O)C1 (stereo not given)	-36.6
CC(C)(CNc1cccc(Cl)c1)NC(=O)C1CCCN(CC(N)=O)C1 (stereo not given)	69.9
CC1CCN(C(=O)c2ccn(COc3ccccc3)n2)CC1	-15.5
COc1ccc(-c2nc(CN3CC(n4cccn4)C3)no2)cc1	25.8
O=C(NC1CC1)C(c1ccccc1)N1CCN(Cc2ccc(Cl)s2)CC1 (stereo not given)	-65
COc1ncc(-c2nccn2C(C)CCn2cccn2)cn1 (stereo not given)	66.9
Cc1cnc(CN(C)C2CCN(Cc3ccc(Cl)s3)C2)o1 (stereo not given)	60
COc1ccc2c(ccn2CC(=O)NC[C@@H]2CCCN3CCCC[C@H]23)c1	54.8
O=C(CCc1ccccc1)N1CCn2cc(CN3CCCC3)nc2C1	41.4
c1cnc(NCc2nnn3c2CN(Cc2ccsc2)CCC3)nc1	39.8
COc1ccc(CN(C)C(=O)Cc2c(C)nn(C)c2C)cc1F	73.6
c1cc2cc[nH]c2c(CC2CN(Cc3cscn3)C2)n1	53.6
Cc1ccc(Cn2ccc(NS(C)(=O)=O)n2)cc1	-36.5
CS(=O)(=O)N1CCN(c2cnnc(N3CCCC3)c2)CC1	-11.4

Structure (SMILES)	INHIBITION [%]
CC(=O)N(Cc1noc(C2CC2)n1)C1CCN(CC2CCOCC2)C1 (stereo not given)	56.6
CC(C)Oc1ncc(C(=O)N2CCC(N(C)C)CC2)cc1Cl	26.6
CCCn1nnc(NCc2ccccc2OCc2ccc(Cl)cc2)n1	-36.8
Cc1ncccc1C(=O)NCc1ccccc1CN(C)Cc1ccco1	67.3
CN1CC(c2ccccc2)CC12CCN(C(=O)c1cncc(Cl)c1)CC2 (stereo not given)	8.47
Cc1cccc(CN2C(=O)OCC2CO)c1F (stereo not given)	-21.8
c1cncc(-c2ccc3c(c2)CCC32CCN(Cc3ccco3)CC2)c1	26.5
CCCS(=O)(=O)N1CCC(Oc2ccc(C#N)cc2)CC1	25.8
O=C(NC1CC1)c1cc(NC(=O)N2CCSCC2)ccc1Cl	57.6
CN(Cc1ccc(C#N)cc1)C(=O)c1ccnc(OC2CCC2)c1	51.4
CS(=O)(=O)N1CCC(c2nnc3ccc(C(=O)N4CCCC4)cn23)C1 (stereo not given)	40.4
O=C(NC1CC1)c1cc(C(F)(F)F)cc(C(=O)NC2CC2)n1	5.21
Cc1nc(C)c(C(C)NCc2c(C)nn(C)c2N(C)C)s1 (stereo not given)	-15.1
COCCn1ccnc1CN(Cc1ccccn1)CC(C)C	44
COC(=O)CC1CCN(C(=O)c2ccc(C)cc2)CC1	28.7
O=C(Nc1nc2c(s1)CN(S(=O)(=O)C1CC1)CC2)c1c(F)cccc1F	-45.9
O=C(NC1CC1)[C@H]1CC[C@@H]2[C@@H](CCN2CCOCc2ccccc2)O1	10.4
Cc1cccc(CN2C[C@H]3CC[C@@H](C2)N(Cc2c(C)noc2C)C3=O)n1	-84
Cc1cccc(N(CCC(N)=O)C(=O)c2cnccn2)c1	12.9
CN(Cc1ccco1)Cc1cncc2c1CCN(S(C)(=O)=O)C2	40.1
CCS(=O)(=O)NC[C@]12COC[C@H]1CN(Cc1cccnc1)C2	24.9
O=C(NCc1ccc2c(c1)OCO2)[C@@H]1C=CCN1c1ncccn1	-0.232
O=C(C1CC1)N1CCN(Cc2coc(-c3ccc(Cl)cc3)n2)CC1	76.1
CCN1C[C@H]2CCN(C(=O)Nc3ccccc3C)CC[C@H]2S1(=O)=O	50.6

Structure (SMILES)	INHIBITION [%]
CCCc1noc(CCC(=O)N2CCCC2c2ccncc2)n1 (stereo not given)	13.3
O=C(c1ccoc1)N1CCC2(CC1)C(=O)Nc1ccccc12	25.4
COCCOc1cccc(C(=O)N2CCCC(n3cccn3)C2)c1 (stereo not given)	9.94
CCN(CC)Cc1cn2c(n1)CN(C(=O)Cc1ccsc1)CC2	73.6
O=C(CC1CC1)N1C[C@H]2CCN[C@H]2C1	24.6
CCC(=O)N1CCC(Cc2cc(Nc3ncccn3)ncn2)CC1	49.6
O=C(c1cccc(F)c1)N1CCC2(CC1)CN(c1ccccn1)CCO2	57.9
O=C(NC1CC1)N1C[C@@H]2CCN(C(=O)c3cscn3)[C@@H]2C1	-1.28
O=C(c1ccc2c(c1)OCCCO2)N1CCCC(n2cccn2)C1 (stereo not given)	7.12
CCOc1cc(CNc2cc(-c3nc(C)no3)ccn2)ccc1OC	1.84
Cc1occc1C(=O)N1CCC(C(O)c2ccc(F)cc2)CC1 (stereo not given)	-85.6
Cn1cc(CN2CCCN(C(=O)c3cc[nH]n3)CC2)cn1	23.2
COc1ccc2c(c1)CCCN2Cc1nc(C)c(C)o1	19.8
CNCCc1nc2cc(Cl)ccc2[nH]1	31.9
Cc1cnn(CC2CCCCN2C(=O)CCCc2nc(C)no2)c1 (stereo not given)	11.3
Cn1nnc2c1CCN(C(=O)C1CCC1)C2COCCN1CCCC1 (stereo not given)	19.5
CNC(=O)CN1CCCC(Cc2ccccc2OC)C1 (stereo not given)	59
CC(C)CN(Cc1ccc(O)c(C(=O)O)c1)Cc1ccccn1	43.9
Cc1nc(-c2cccnc2)ncc1C(=O)N1CCC(c2ncc[nH]2)CC1	21.6
Cc1ccc(N2CCC3(CCCN(C(=O)c4cnccn4)C3)C2)nn1 (stereo not given)	18.5
O=C(CCn1cccn1)NCCOc1ccc2c(c1)OCO2	-13.9
O=C(NC1CCC1)[C@@H]1CC[C@@H]2[C@@H](CCN2CCc2ccccc2)O1	42.1
COc1cc(OC)c(C2Nc3cc(Cl)ccc3C3=NCCN32)cc1OC (stereo not given)	73.9

Source: ChEMBL document CHEMBL4513216, “Probing the Open Global Health Chemical Diversity Library for Multistage-Active Starting Points for Next-Generation Antimalarials” (ACS Infect Dis, 2020)
